Among the data in PMC9911399, “Two distinct binding modes provide the RNA-binding protein RbFox with extraordinary sequence specificity” are binding signal values, retold here.

Residue numbers refer to the chain shown, from its start. The full ranking holds about 16,000 sequences; the median of “ka relative to ugcaugu” is about 0.096, and the highest 2% start at about 0.35. The full list was thinned out, with the highest values kept by preference.

T1: RBFOX1 RRM RbFoxmut (Fox-RRM*) (Homo sapiens, UniProt Q9NWB1 109-208, R118D;E147R;N151S;E152T)
T1 sequence: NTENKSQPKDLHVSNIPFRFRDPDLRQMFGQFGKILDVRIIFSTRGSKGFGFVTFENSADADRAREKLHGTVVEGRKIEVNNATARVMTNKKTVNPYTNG

B1: UCGGUAA (DNA:RNA)
RNA: GGGAGACCGGAAUUCAGAUUGUCCUCGGUAAUUAAAUCCCGUCGUAGCCACCA
DNA 1: CAATCTGAATTCCGGTCTCCC
DNA 2: TGGTGGCTACGACGGGATT
B2: CUCCUAG (DNA:RNA)
RNA: B1 RNA with U25C, C26U, G27C, G28C, A31G
DNA 1: CAATCTGAATTCCGGTCTCCC
DNA 2: TGGTGGCTACGACGGGATT
B3: AUUGUGA (DNA:RNA)
RNA: B1 RNA with U25A, C26U, G27U, A30G
DNA 1: CAATCTGAATTCCGGTCTCCC
DNA 2: TGGTGGCTACGACGGGATT
B4: GCGUAUC (DNA:RNA)
RNA: B1 RNA with U25G, G28U, U29A, A30U, A31C
DNA 1: CAATCTGAATTCCGGTCTCCC
DNA 2: TGGTGGCTACGACGGGATT
B5: GUAUCUC (DNA:RNA)
RNA: GGGAGACCGGAAUUCAGAUUGUCCGUAUCUCUUAAAUCCCGUCGUAGCCACCA
DNA 1: CAATCTGAATTCCGGTCTCCC
DNA 2: TGGTGGCTACGACGGGATT
B6: UUGUAUC (DNA:RNA)
RNA: B5 RNA with G25U, A27G, C29A
DNA 1: CAATCTGAATTCCGGTCTCCC
DNA 2: TGGTGGCTACGACGGGATT
B7: UAUCUUG (DNA:RNA)
RNA: B1 RNA with C26A, G27U, G28C, A30U, A31G
DNA 1: CAATCTGAATTCCGGTCTCCC
DNA 2: TGGTGGCTACGACGGGATT
B8: GUGUAUC (DNA:RNA)
RNA: B5 RNA with A27G, C29A
DNA 1: CAATCTGAATTCCGGTCTCCC
DNA 2: TGGTGGCTACGACGGGATT
B9: CCGUAUC (DNA:RNA)
RNA: B5 RNA with G25C, U26C, A27G, C29A
DNA 1: CAATCTGAATTCCGGTCTCCC
DNA 2: TGGTGGCTACGACGGGATT
B10: CAAGCAG (DNA:RNA)
RNA: B5 RNA with G25C, U26A, U28G, U30A, C31G
DNA 1: CAATCTGAATTCCGGTCTCCC
DNA 2: TGGTGGCTACGACGGGATT
B11: CACGUCU (DNA:RNA)
RNA: B1 RNA with U25C, C26A, G27C, A30C, A31U
DNA 1: CAATCTGAATTCCGGTCTCCC
DNA 2: TGGTGGCTACGACGGGATT
B12: CUGGAUG (DNA:RNA)
RNA: B5 RNA with G25C, A27G, U28G, C29A, C31G
DNA 1: CAATCTGAATTCCGGTCTCCC
DNA 2: TGGTGGCTACGACGGGATT
B13: CCCUGGA (DNA:RNA)
RNA: B1 RNA with U25C, G27C, G28U, U29G, A30G
DNA 1: CAATCTGAATTCCGGTCTCCC
DNA 2: TGGTGGCTACGACGGGATT
B14: CGGAUGU (DNA:RNA)
RNA: B1 RNA with U25C, C26G, G28A, A30G, A31U
DNA 1: CAATCTGAATTCCGGTCTCCC
DNA 2: TGGTGGCTACGACGGGATT
B15: UGCGAUC (DNA:RNA)
RNA: B5 RNA with G25U, U26G, A27C, U28G, C29A
DNA 1: CAATCTGAATTCCGGTCTCCC
DNA 2: TGGTGGCTACGACGGGATT
B16: UGCGCGA (DNA:RNA)
RNA: B1 RNA with C26G, G27C, U29C, A30G
DNA 1: CAATCTGAATTCCGGTCTCCC
DNA 2: TGGTGGCTACGACGGGATT
B17: UGGAUGU (DNA:RNA)
RNA: B1 RNA with C26G, G28A, A30G, A31U
DNA 1: CAATCTGAATTCCGGTCTCCC
DNA 2: TGGTGGCTACGACGGGATT
B18: CUGGAGA (DNA:RNA)
RNA: B1 RNA with U25C, C26U, U29A, A30G
DNA 1: CAATCTGAATTCCGGTCTCCC
DNA 2: TGGTGGCTACGACGGGATT
B19: UGGAUUU (DNA:RNA)
RNA: B1 RNA with C26G, G28A, A30U, A31U
DNA 1: CAATCTGAATTCCGGTCTCCC
DNA 2: TGGTGGCTACGACGGGATT
B20: UGGGAUG (DNA:RNA)
RNA: B1 RNA with C26G, U29A, A30U, A31G
DNA 1: CAATCTGAATTCCGGTCTCCC
DNA 2: TGGTGGCTACGACGGGATT
B21: UGCGAUG (DNA:RNA)
RNA: B1 RNA with C26G, G27C, U29A, A30U, A31G
DNA 1: CAATCTGAATTCCGGTCTCCC
DNA 2: TGGTGGCTACGACGGGATT
B22: UGGGAGA (DNA:RNA)
RNA: B1 RNA with C26G, U29A, A30G
DNA 1: CAATCTGAATTCCGGTCTCCC
DNA 2: TGGTGGCTACGACGGGATT
B23: UGGGGGA (DNA:RNA)
RNA: B1 RNA with C26G, U29G, A30G
DNA 1: CAATCTGAATTCCGGTCTCCC
DNA 2: TGGTGGCTACGACGGGATT
B24: UAACCGA (DNA:RNA)
RNA: B5 RNA with G25U, U26A, U28C, U30G, C31A
DNA 1: CAATCTGAATTCCGGTCTCCC
DNA 2: TGGTGGCTACGACGGGATT
B25: UGACGUC (DNA:RNA)
RNA: B5 RNA with G25U, U26G, U28C, C29G
DNA 1: CAATCTGAATTCCGGTCTCCC
DNA 2: TGGTGGCTACGACGGGATT
B26: UGGUAGU (DNA:RNA)
RNA: B1 RNA with C26G, G28U, U29A, A30G, A31U
DNA 1: CAATCTGAATTCCGGTCTCCC
DNA 2: TGGTGGCTACGACGGGATT
B27: UGCCGUU (DNA:RNA)
RNA: B5 RNA with G25U, U26G, A27C, U28C, C29G, C31U
DNA 1: CAATCTGAATTCCGGTCTCCC
DNA 2: TGGTGGCTACGACGGGATT
B28: CCAUGGC (DNA:RNA)
RNA: B5 RNA with G25C, U26C, C29G, U30G
DNA 1: CAATCTGAATTCCGGTCTCCC
DNA 2: TGGTGGCTACGACGGGATT
B29: AUCUUAC (DNA:RNA)
RNA: B5 RNA with G25A, A27C, C29U, U30A
DNA 1: CAATCTGAATTCCGGTCTCCC
DNA 2: TGGTGGCTACGACGGGATT
B30: UGAUGUC (DNA:RNA)
RNA: B5 RNA with G25U, U26G, C29G
DNA 1: CAATCTGAATTCCGGTCTCCC
DNA 2: TGGTGGCTACGACGGGATT
B31: UGAUGUG (DNA:RNA)
RNA: B5 RNA with G25U, U26G, C29G, C31G
DNA 1: CAATCTGAATTCCGGTCTCCC
DNA 2: TGGTGGCTACGACGGGATT
B32: UGAGAUG (DNA:RNA)
RNA: B5 RNA with G25U, U26G, U28G, C29A, C31G
DNA 1: CAATCTGAATTCCGGTCTCCC
DNA 2: TGGTGGCTACGACGGGATT

For the experiment, the target named is T1, RBFOX1 RRM RbFoxmut (Fox-RRM*). The experiment can be described thus: EMSA; HiTS-Eq, 1 nM pool, 10 min; buffer printed only for the single-RNA assays: 10 mM Tris pH 7.5, 150 mM NaCl, 3.4 mM EDTA, 0.001% NP-40, 30 C. The following applies: tags: His6 N-terminal (pET28a); label: 5' 32P. An outline of the steps: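 Purified RbFox RRM, wild type or mutant, was incubated for 10 min in 50 µL with 1 nM of a 5′-radiolabelled RNA pool carrying 7 randomized nucleotides, whose flanks were annealed to DNA oligonucleotides, over a series of increasing protein concentrations. Unbound RNA was resolved on 8% native PAGE, cut out, reverse-transcribed, barcoded by PCR and sequenced on an Illumina HiSeq 2500. Relative association constants were derived from changes in read counts for each RNA species versus the control reaction and normalised to the cognate motif.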
A general note: Mobility shift assays separate free from complexed probe on a gel.
On to B1, for which the binding signal was 0.133 KA relative to UGCAUGU.

As to B2, the binding signal is 0.0819 KA relative to UGCAUGU. The same measure for B3: 0.0934 KA relative to UGCAUGU; for B4: 0.194 KA relative to UGCAUGU. The same measure for B5: 0.0751 KA relative to UGCAUGU; for B6: 0.523 KA relative to UGCAUGU; for B7: 0.0958 KA relative to UGCAUGU. The same measure for B8: 0.424 KA relative to UGCAUGU. As for B9, the binding signal is 0.163 KA relative to UGCAUGU. Then B10, with 0.0856 KA relative to UGCAUGU; and B11, with 0.0849 KA relative to UGCAUGU; and B12, with 0.646 KA relative to UGCAUGU. Then B13, with 0.0858 KA relative to UGCAUGU; and B14, with 0.281 KA relative to UGCAUGU; and B15, with 0.286 KA relative to UGCAUGU. The same measure for B16: 0.0898 KA relative to UGCAUGU. In the case of B17, the binding signal is 0.756 KA relative to UGCAUGU. The same measure for B18: 0.0675 KA relative to UGCAUGU. The same measure for B19: 0.0654 KA relative to UGCAUGU. The same measure for B20: 0.691 KA relative to UGCAUGU. Consider B21, for which the binding signal was 0.493 KA relative to UGCAUGU.

As to B22, the binding signal is 0.137 KA relative to UGCAUGU. Then B23, with 0.102 KA relative to UGCAUGU. The same measure for B24: 0.0866 KA relative to UGCAUGU; for B25: 0.0923 KA relative to UGCAUGU.

For B26, the binding signal is 0.163 KA relative to UGCAUGU. B27: the binding signal is 0.113 KA relative to UGCAUGU. The same measure for B28: 0.0829 KA relative to UGCAUGU; for B29: 0.12 KA relative to UGCAUGU.

As for B30, the binding signal is 0.207 KA relative to UGCAUGU.

For the molecule B31, the binding signal is 0.184 KA relative to UGCAUGU. Then B32, with 0.429 KA relative to UGCAUGU.
